CYP2C9 activ = human CYP2C9 activators, primary screen, biochemical, luminescence. Cytochrome P450 2C9 (Homo sapiens), P11712. recombinant CYP2C9, luciferin-H conversion; active compounds read high; factor 1 = untreated enzyme, 0 = blocked. activation factor at 5 µM. 96,000 tested, 1.4% active. AID 1024, 2008;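 active = activation factor of 2 or more for CYP2C9 at a 5 µM dose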;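 note: 0 = sulfaphenazole-blocked wells and 1 = vehicle-only wells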
CYP2C19 activ = human CYP2C19 activators, primary screen, biochemical, luminescence; Cytochrome P450 2C19 (Homo sapiens), P33261; recombinant CYP2C19, luciferin-H EGE luminescence; active compounds read high; 0 = fully inhibited enzyme, 1 = untreated enzyme; activation factor at 5 µM; 96,000 tested, under 10 active;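 active = activation factor of at least 2 at 5 µM in the primary screen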;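 note: 0 = wells with 2.5 mM tranylcypromine and 1 = vehicle-only wells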
PostGolgi yeast = phenotypic screen on post-Golgi transport, primary screen; post-Golgi transport phenotypic cell assay; inhibition, % at 10 µM; 98,000 tested, 0.9% active; AID 739, 2007;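 note: yeast cells grown in 1536-well plates; yeast grown about 18 h at 30C before absorbance read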
CYP2C9 inh = blockers of cytochrome P450 2C9 activity – biochemical, luminescence, ADME assay, primary screen; AID 777, 2007; CYP2C9 Supersomes, luciferin-H conversion; inhibition, % at 5 µM; P11712; 96,000 tested, 20% active;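 active = blocking of liver enzyme CYP2C9 beyond about 50% at 5 µM, limit read from the data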
PostGolgi ctrl = growth inhibition of yeast control strain, primary screen, counter-screen for post-Golgi transport modulator project; efflux-deficient yeast background strain, growth absorbance A615, 16 h; inhibition, % at 10 µM; 98,000 tested, 5% active; AID 738, 2007
CYP2C19 inhib = blockers of cytochrome P450 2C19 activity – biochemical, luminescence, ADME assay, primary screen; P33261; CYP2C19 Supersomes, luciferin-H EGE luminescence, 30 min; inhibition, % at 5 µM; 96,000 tested, 21% active;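 active = CYP2C19 inhibition above a set limit at 5 µM in the primary screen, cut at about 50% in these data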;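 note: plate controls were negative control wells for no effect and 2.5 mM tranylcypromine positive control for full effect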
* marks the source's active call; other numbers are inactive results; . = not tested or not shown. This is a sample that favours compounds with a hit; in the whole collection about 32% have one here. Cut-off read from the data, not from the text of the source, unless noted: active = inhibition above about 30%; inactive = the rest.

SMILES	CYP2C9 activ	CYP2C19 activ	PostGolgi yeast	CYP2C9 inh	PostGolgi ctrl	CYP2C19 inhib
CCC(c1nnnn1Cc1ccco1)N1CCN(C(=O)c2ccco2)CC1 (stereo unspecified)	0.9	1.1	-1	9	5	-8
Cc1ccc(-c2cc(C(=O)NCc3ccccn3)no2)cc1	0.5	0.5	8	47	-5	46
COc1ccc(OC)c(S(=O)(=O)N(C)CC(=O)Nc2ccc3c(c2)OCO3)c1	0.1	0.2	-4	87*	29	83*
CC(=O)Nc1nc(C)nc(-c2ccccc2)c1C(C)=O	1.1	1.1	-1	-6	-2	-9
Cc1nc(-c2c(C(F)(F)F)noc2-c2ccc(O)cc2O)cs1	0.9	0.3	7	6	16	69*
Cc1[nH]c2ccccc2c1C(c1ccccn1)N1CCC(C(N)=O)CC1 (stereo unspecified)	1.1	0.5	2	-6	0	51*
COC(=O)C1=C(N)OC2=C(C(=O)CCC2)C1c1cccs1 (stereo unspecified)	0.8	0.7	-1	23	-18	34
CCC(C)(C)n1nnnc1C(c1cc2cc(C)ccc2[nH]c1=O)N1CCCC1 (stereo unspecified)	0.8	1	13	17	6	1
N#CCC(=O)Nc1sc2c(c1C(N)=O)CCCC2	.	.	-2	.	4	.
COc1ccc(/C=N/NC(=O)c2[nH]ncc2Br)c(OC)c1	2*	0.6	7	-105	-2	36
CCC(C)(C)n1nnnc1C(c1cccs1)N1CCc2ccccc21 (stereo unspecified)	0.5	0.5	-4	53*	23	48
CCn1c(/C=N/n2cnnc2)nc2ccccc21	1	0.8	0	0	6	22
Cc1ccc(NC(=O)C(SCC(=O)O)c2ccccc2)cc1C (stereo unspecified)	0.9	1.1	15	11	-2	-8
O=c1cc(-c2ccccc2)c2ccc(O)c(CN3CCCCC3)c2o1	1.1	1	14	-8	4	-4
CN1CCN(S(=O)(=O)c2ccc(-c3ccccc3)cc2)CC1	0.8	0.6	17	25	-10	44
Cc1ccc(C)c(OCC(=O)Nc2ccc3c(c2)OCO3)c1C	2.9*	0.9	2	-191	12	6
COc1ccccc1Nc1nnc(SCC(=O)N2CCCC2=O)s1	2.7*	0.4	-4	-167	-6	57*
Cc1cccc(Oc2coc3cc(OC(=O)c4cc5ccccc5oc4=O)ccc3c2=O)c1	2.1*	1.1	0	-114	-1	-11
CCOc1ccccc1NC1c2ccccc2C(=O)N1c1ccc(C)cn1 (stereo unspecified)	0.7	0.6	-14	30	33*	44
O=C(N/N=C\c1ccc(CN(Cc2ccc(Cl)cc2)S(=O)(=O)c2ccccc2)o1)C(=O)Nc1ccc(F)cc1	0.2	0.2	-6	76*	-4	82*
CC(C)Oc1ccc(C2CNC(=O)C2)cc1 (stereo unspecified)	1	1.1	-5	2	33*	-11
Fc1ccc(-c2n[nH]c(=S)n2CC2CCCO2)cc1 (stereo unspecified)	0.8	0.8	-10	22	4	22
CCN(CC)S(=O)(=O)c1ccc(Cl)c(C(=O)NC)c1	1.4	1.1	23	-38	-1	-7
O=C1CC(NCCN2CCOCC2)C(=O)N1Cc1ccc(N2CCCC2=O)cc1 (stereo unspecified)	1	1	-2	2	5	5
O=C(CN1C(=O)NC2(CCCCCC2)C1=O)NCc1ccco1	0.9	0.9	-2	6	5	7
CCOC(=O)C1=NN(c2ccccc2)C(=O)/C1=C\c1ccc(N(C)C)cc1	0.8	1	-4	19	13	3
Cc1nc2ccc(S(=O)(=O)N(C)CC(=O)NCc3ccc4c(c3)OCO4)cc2s1	0.5	0.4	-1	53*	1	57*
CCN(CC)CCCN1C(=O)c2oc3ccccc3c(=O)c2C1c1cc(OC)ccc1OC (stereo unspecified)	1.1	1.1	-6	-8	1	-13

From PubChem
